Results taken from the supplement of paper PMC6279402.
Counter-ions that a name gives are not always drawn. ± gives the standard deviation of the averaged measurements.

System: A549
Assay: relative viability (normalised to negative control = 1, bortezomib = 0) (fraction); higher = less cytotoxic
Settings: inflammatory serum-free RHB-A with cytokines + LPS, 5 d + 24 h CellTiter-Blue
Description: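 A549 KRAS-mutant NSCLC cells, pre-treated 5 µM GSK126 or vehicle (DMSO), were seeded at 250 cells/well in 384-well plates in serum-free RHB-A medium with inflammatory cytokines/LPS and treated with Selleck kinase inhibitor and NCI oncology compounds at 30 or 300 nM in triplicate, refreshed at 48 h. Viability was read by CellTiter-Blue after 5 d plus 24 h and normalised per plate with cellHTS2 (mean of bortezomib positive control = 0, mean of negative control = 1).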

[1] = compound 30 nM, GSK126 pretreatment: 5 uM GSK126
[2] = compound 30 nM, GSK126 pretreatment: none (vehicle)
[3] = compound 300 nM, GSK126 pretreatment: 5 uM GSK126
[4] = compound 300 nM, GSK126 pretreatment: none (vehicle)

SMILES	relative viability [1]	relative viability [2]	relative viability [3]	relative viability [4]
CNC(=O)c1cc(Oc2ccc(NC(=O)Nc3cc(C(C)(C)C)nn3-c3ccc4ncccc4c3)c(F)c2)ccn1 [DCC-2036 (Rebastinib)]	1.37 ± 0.1	1.35 ± 0.12	1.48 ± 0.067	1.57 ± 0.06
C#CCC(Cc1cnc2nc(N)nc(N)c2n1)c1ccc(C(=O)N[C@@H](CCC(=O)O)C(=O)O)cc1 (stereo not given in full) [pralatrexate]	0.878 ± 0.027	0.859 ± 0.075	0.765 ± 0.068	0.896 ± 0.06
OCCn1cc(-c2ccc3c(c2)CC/C3=N\O)c(-c2ccncc2)n1	0.948 ± 0.11	0.989 ± 0.093	1.03 ± 0.21	1.14 ± 0.16
Nc1ccn([C@@H]2O[C@H](CO)[C@@H](O)C2(F)F)c(=O)n1 [Gemcitabine hydrochloride; Gemcitabine HCl]	0.396 ± 0.12	0.264 ± 0.087	0.39 ± 0.093	0.19 ± 0.087
CCC[C@H](NC(=O)/C(C#N)=C/c1cccc(Br)n1)c1ccccc1	0.926 ± 0.078	0.929 ± 0.044	0.973 ± 0.14	1.04 ± 0.065
Nc1nc(Cl)nc2c1ncn2[C@@H]1O[C@H](CO)[C@@H](O)[C@@H]1F [Clofarabine]	0.74 ± 0.12	0.693 ± 0.026	0.28 ± 0.047	0.256 ± 0.027
Cc1ccc(NC(=O)c2ccc(CN3CCN(C)CC3)cc2)cc1Nc1nc(-c2cccnc2)cs1 [Masitinib(AB1010)]	0.802 ± 0.1	0.761 ± 0.1	0.841 ± 0.11	0.979 ± 0.091
COc1cc2c(Oc3ccc4[nH]c(C)cc4c3F)ncnc2cc1OCCCN1CCCC1 [Cediranib(AZD2171)]	0.943 ± 0.053	0.968 ± 0.019	0.981 ± 0.11	0.996 ± 0.051
CC[C@]1(O)C[C@@H]2CN(CCc3c([nH]c4ccccc34)[C@@](C(=O)OC)(c3cc4c(cc3OC)N(C)[C@H]3[C@@](O)(C(=O)OC)[C@H](OC(C)=O)[C@]5(CC)C=CCN6CC[C@]43[C@@H]65)C2)C1 [Vinblastine sulfate salt; Vinblastine sulfate]	0.447 ± 0.011	0.286 ± 0.039	0.277 ± 0.024	0.255 ± 0.022
CN(C)Cc1cccc(N=C(c2ccccc2)c2c(O)[nH]c3cc(C(N)=O)ccc23)c1	0.984 ± 0.17	0.911 ± 0.16	1.08 ± 0.2	0.942 ± 0.13
